{
  "source": "PubChem BioAssay (NCI)",
  "note": "Compounds without any hit were thinned out: in the full panel of roughly 83,000, 20% have a hit.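 For each line, cells grew in 96-well plates with the test compound present at a single concentration for 48 hours.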 Unmarked numbers belong to inactive results. Active and inactive are the calls of the source. The calls were made as follows: active = growth percent below 10; inactive = the rest.",
  "data": [
    {"system": "SK-MEL-2 melanoma", "assay": "NCI-60 one-dose screen, 48 h (100 = growth as untreated, 0 = no growth, -100 = all killed)", "conditions": "10 µM unless noted", "values": [
      {"smiles": "C=C(C)[C@@H]1CC[C@]2(C(=O)N3CCCNCC3)CC[C@]3(C)[C@H](CC[C@@H]4[C@@]5(C)CCC(=O)C(C)(C)[C@@H]5CC[C@]43C)[C@@H]12", "growth": "118%"},
      {"smiles": "CCCCC[C@H]1CC=C2C(=O)C(Cl)=C[C@@H]2CC=CCCCC(=O)O[C@@H](CCCCC)CC=C2C(=O)C(Cl)=C[C@@H]2CC=CCCCC(=O)O[C@@H](CCCCC)CC=C2C(=O)C(Cl)=C[C@@H]2CC=CCCCC(=O)O1", "growth": "91.4% [8 µM]"},
      {"smiles": "Cn1c(=O)c2c(ncn2CCC(=O)Nc2ccc(F)cc2)n(C)c1=O", "growth": "104%"},
      {"smiles": "COc1ccc(-c2cc(-c3c(C)oc4cc5occc5c(OC)c4c3=O)nc(N)c2C#N)cc1OC", "growth": "60.7%"},
      {"smiles": "COc1cc(NC(C)CN(CC(C)C)C(C)C)c2ncccc2c1", "note": "(stereo not given)", "growth": "113%"},
      {"smiles": "COc1ccc(/C=C/C(=O)NCC(C)O)cc1", "note": "(stereo not given)", "growth": "93.3%"},
      {"smiles": "Cc1cc(N(CCCNc2ccnc3cc(Cl)ccc23)Cc2ccco2)nc(Cl)n1", "growth": "65.4%"},
      {"smiles": "Cc1c(C)c2c(c(C)c1NC(=O)CCCCCCC(=O)O)CCC(C)(CCCC(C)CCCC(C)CCCC(C)C)O2", "note": "(stereo not given)", "growth": "43.2%"},
      {"smiles": "CN(C)c1ccc(N=C2C=CC(=O)C=C2)cc1", "growth": "97.1%"},
      {"smiles": "Fc1ccc(NCc2nnc(-c3ccc(Cl)cc3)o2)cc1", "growth": "85.5%"},
      {"smiles": "COc1ccc(OCC(CO)N2CCN(c3ccccc3)CC2)cc1", "note": "(stereo not given)", "growth": "106%"},
      {"smiles": "CCCCC(=O)OC1CCCCC1C", "note": "(stereo not given)", "growth": "111%"},
      {"smiles": "COc1ccc2c(c1)c(-c1nc(-c3cn(C)c4ncccc34)cs1)cn2CCN", "growth": "101%"},
      {"smiles": "COc1ccc(CCN2C(=O)C(C)(C)SC2=S)cc1OC", "growth": "107%"},
      {"smiles": "COc1cccc(-c2nn(-c3ccccc3)cc2-c2ccnc(NCCNS(=O)(=O)c3cccc(F)c3)c2)c1", "growth": "16.2%"},
      {"smiles": "COc1ccccc1-n1cnc(N)c1C(=O)c1cc(OC)c(OC)c(OC)c1", "growth": "57.1%"},
      {"smiles": "Cc1cc(N2CCCCC2)nc(N(CCNc2ccnc3cc(Cl)ccc23)Cc2ccco2)n1", "growth": "76.4%"},
      {"smiles": "N#CC1=C(N)Oc2c(c(N)nn2-c2ccccc2)C1c1ccc(Cl)cc1Cl", "note": "(stereo not given)", "growth": "101%"},
      {"smiles": "COc1ccc(NC(=O)c2ccc3c(c2)nc(-c2cc4ccccc4[nH]c2=O)n3-c2cc(C(C)(C)C)[nH]n2)cc1", "growth": "99.7%"},
      {"smiles": "N#CC1=C(N)Oc2c(sc3c(F)cccc23)C1c1ccc(Cl)cc1", "note": "(stereo not given)", "growth": "-3.89% (active)"},
      {"smiles": "Cc1ccc(Cc2cnc(NC(=O)/C=C/c3cccc(C)c3)s2)cc1", "growth": "51.6%"},
      {"smiles": "Oc1cccc2oc(=S)[nH]c12", "growth": "109%"},
      {"smiles": "COc1cc(/C=C/c2cc(/C=C/c3ccc(O)c(OC)c3)n(-c3ccccc3)c(=O)n2)ccc1O", "growth": "79.5%"},
      {"smiles": "NC(=O)NCC1CCCCC1", "growth": "105%"},
      {"smiles": "N#Cc1cnc2cc(OC[C@@H](O)CO)c(NC(=O)CC3CSSC3)cc2c1Nc1ccc(OCc2cccc(F)c2)c(Cl)c1", "growth": "-67.7% (active)"},
      {"smiles": "CC(=O)OCCCCCCn1c2ccccc2c2c3c(c4c5ccccc5n(C)c4c21)C(=O)N(O)C3=O", "growth": "84.6%"},
      {"smiles": "Cc1nn2c(-c3nc4cc(Cl)c(Cl)cc4[nH]3)c(-c3ccc(F)cc3)nc2s1", "growth": "57.9%"},
      {"smiles": "COc1ccc(-n2c(/C=C/c3ccc(O)c(OC)c3)cc(/C=C/c3ccc(O)c(OC)c3)nc2=O)cc1", "growth": "84.9%"},
      {"smiles": "Cc1ccc2oc(=O)cc(-c3sc(N4CCCCC4)nc3-c3ccccc3)c2c1", "growth": "93.7%"},
      {"smiles": "Nc1c2c(nc3ccc(Cl)cc13)CC(c1ccc(O)cc1)CC2=O", "note": "(stereo not given)", "growth": "61.3%"},
      {"smiles": "C/C(=N\\NC(=O)C(C)SC(C)C(=O)N/N=C(\\C)c1cccnc1)c1cccnc1", "note": "(stereo not given)", "growth": "93.8%"},
      {"smiles": "O=C1CCC/C=C\\C[C@H]2C=C(Cl)C(=O)/C2=C/C[C@H](CCCCC(F)(F)F)OC(=O)CCC/C=C\\C[C@H]2C=C(Cl)C(=O)/C2=C/C[C@H](CCCCC(F)(F)F)O1", "growth": "-45.5% [7.5 µM] (active)"},
      {"smiles": "O=C1/C(=C\\c2ccco2)SC(=S)N1CCc1ccc(O)cc1", "growth": "104%"},
      {"smiles": "O=C(O)/C(=C/c1ccc(O)cc1)c1ccccc1", "growth": "105%"},
      {"smiles": "CCCCC/C(=C\\c1ccccc1)C1OC(C)C(C)O1", "note": "(stereo not given)", "growth": "83.5%"},
      {"smiles": "Cc1cc(C=O)c(C)c2c1[nH]c1ccccc12", "growth": "75.6%"}
    ]},
    {"system": "EKVX NSCLC", "assay": "NCI-60 one-dose screen, 48 h (100 = growth as untreated, 0 = no growth, -100 = all killed)", "conditions": "10 µM unless noted", "values": [
      {"smiles": "C=C(C)[C@@H]1CC[C@]2(C(=O)N3CCCNCC3)CC[C@]3(C)[C@H](CC[C@@H]4[C@@]5(C)CCC(=O)C(C)(C)[C@@H]5CC[C@]43C)[C@@H]12", "growth": "98.3%"},
      {"smiles": "CCCCC[C@H]1CC=C2C(=O)C(Cl)=C[C@@H]2CC=CCCCC(=O)O[C@@H](CCCCC)CC=C2C(=O)C(Cl)=C[C@@H]2CC=CCCCC(=O)O[C@@H](CCCCC)CC=C2C(=O)C(Cl)=C[C@@H]2CC=CCCCC(=O)O1", "growth": "96.6% [8 µM]"},
      {"smiles": "Cn1c(=O)c2c(ncn2CCC(=O)Nc2ccc(F)cc2)n(C)c1=O", "growth": "101%"},
      {"smiles": "COc1ccc(-c2cc(-c3c(C)oc4cc5occc5c(OC)c4c3=O)nc(N)c2C#N)cc1OC", "growth": "92.8%"},
      {"smiles": "COc1cc(NC(C)CN(CC(C)C)C(C)C)c2ncccc2c1", "note": "(stereo not given)", "growth": "105%"},
      {"smiles": "COc1ccc(/C=C/C(=O)NCC(C)O)cc1", "note": "(stereo not given)", "growth": "99.4%"},
      {"smiles": "Cc1cc(N(CCCNc2ccnc3cc(Cl)ccc23)Cc2ccco2)nc(Cl)n1", "growth": "43.5%"},
      {"smiles": "Cc1c(C)c2c(c(C)c1NC(=O)CCCCCCC(=O)O)CCC(C)(CCCC(C)CCCC(C)CCCC(C)C)O2", "note": "(stereo not given)", "growth": "86.3%"},
      {"smiles": "CN(C)c1ccc(N=C2C=CC(=O)C=C2)cc1", "growth": "75.3%"},
      {"smiles": "Fc1ccc(NCc2nnc(-c3ccc(Cl)cc3)o2)cc1", "growth": "77%"},
      {"smiles": "COc1ccc(OCC(CO)N2CCN(c3ccccc3)CC2)cc1", "note": "(stereo not given)", "growth": "108%"},
      {"smiles": "CCCCC(=O)OC1CCCCC1C", "note": "(stereo not given)", "growth": "104%"},
      {"smiles": "COc1ccc2c(c1)c(-c1nc(-c3cn(C)c4ncccc34)cs1)cn2CCN", "growth": "56.5%"},
      {"smiles": "COc1ccc(CCN2C(=O)C(C)(C)SC2=S)cc1OC", "growth": "94%"},
      {"smiles": "COc1cccc(-c2nn(-c3ccccc3)cc2-c2ccnc(NCCNS(=O)(=O)c3cccc(F)c3)c2)c1", "growth": "44.6%"},
      {"smiles": "COc1ccccc1-n1cnc(N)c1C(=O)c1cc(OC)c(OC)c(OC)c1", "growth": "55.3%"},
      {"smiles": "Cc1cc(N2CCCCC2)nc(N(CCNc2ccnc3cc(Cl)ccc23)Cc2ccco2)n1", "growth": "64.8%"},
      {"smiles": "N#CC1=C(N)Oc2c(c(N)nn2-c2ccccc2)C1c1ccc(Cl)cc1Cl", "note": "(stereo not given)", "growth": "91.2%"},
      {"smiles": "N#CC1=C(N)Oc2c(sc3c(F)cccc23)C1c1ccc(Cl)cc1", "note": "(stereo not given)", "growth": "51.4%"},
      {"smiles": "Cc1ccc(Cc2cnc(NC(=O)/C=C/c3cccc(C)c3)s2)cc1", "growth": "29.4%"},
      {"smiles": "Oc1cccc2oc(=S)[nH]c12", "growth": "111%"},
      {"smiles": "COc1cc(/C=C/c2cc(/C=C/c3ccc(O)c(OC)c3)n(-c3ccccc3)c(=O)n2)ccc1O", "growth": "71.4%"},
      {"smiles": "NC(=O)NCC1CCCCC1", "growth": "96.6%"},
      {"smiles": "N#Cc1cnc2cc(OC[C@@H](O)CO)c(NC(=O)CC3CSSC3)cc2c1Nc1ccc(OCc2cccc(F)c2)c(Cl)c1", "growth": "-68% (active)"},
      {"smiles": "CC(=O)OCCCCCCn1c2ccccc2c2c3c(c4c5ccccc5n(C)c4c21)C(=O)N(O)C3=O", "growth": "98.6%"},
      {"smiles": "COc1ccc(-n2c(/C=C/c3ccc(O)c(OC)c3)cc(/C=C/c3ccc(O)c(OC)c3)nc2=O)cc1", "growth": "56.7%"},
      {"smiles": "Cc1ccc2oc(=O)cc(-c3sc(N4CCCCC4)nc3-c3ccccc3)c2c1", "growth": "90.4%"},
      {"smiles": "Nc1c2c(nc3ccc(Cl)cc13)CC(c1ccc(O)cc1)CC2=O", "note": "(stereo not given)", "growth": "29.8%"},
      {"smiles": "O=C1c2ccccc2C(=Cc2ccccc2)c2ccccc21", "growth": "11.3%"},
      {"smiles": "C/C(=N\\NC(=O)C(C)SC(C)C(=O)N/N=C(\\C)c1cccnc1)c1cccnc1", "note": "(stereo not given)", "growth": "100%"},
      {"smiles": "O=C1CCC/C=C\\C[C@H]2C=C(Cl)C(=O)/C2=C/C[C@H](CCCCC(F)(F)F)OC(=O)CCC/C=C\\C[C@H]2C=C(Cl)C(=O)/C2=C/C[C@H](CCCCC(F)(F)F)O1", "growth": "13.3% [7.5 µM]"},
      {"smiles": "O=C1/C(=C\\c2ccco2)SC(=S)N1CCc1ccc(O)cc1", "growth": "91.1%"},
      {"smiles": "O=C(O)/C(=C/c1ccc(O)cc1)c1ccccc1", "growth": "105%"},
      {"smiles": "CCCCC/C(=C\\c1ccccc1)C1OC(C)C(C)O1", "note": "(stereo not given)", "growth": "103%"}
    ]}
  ]
}
